Hit rate of the full screen: of about 310,000 compounds, about 14,000 (4.5%) showed an effect of 50% or more. The effect is printed as a negative number. What follows is part of a selection rich in strong results, with near analogues and random picks from the rest.
Target: human ether-à-go-go-related gene (hERG) potassium channel (human, UniProt Q12809)
Test: primary screen, population patch clamp on CHO cells stably expressing hERG; higher = less effect of the substance
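Further: peak tail current of the secondary pulse compared with the same well before compound.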

human ether-à-go-go-related gene (hERG) potassium channel, sequence (Q12809 whole entry, looked up): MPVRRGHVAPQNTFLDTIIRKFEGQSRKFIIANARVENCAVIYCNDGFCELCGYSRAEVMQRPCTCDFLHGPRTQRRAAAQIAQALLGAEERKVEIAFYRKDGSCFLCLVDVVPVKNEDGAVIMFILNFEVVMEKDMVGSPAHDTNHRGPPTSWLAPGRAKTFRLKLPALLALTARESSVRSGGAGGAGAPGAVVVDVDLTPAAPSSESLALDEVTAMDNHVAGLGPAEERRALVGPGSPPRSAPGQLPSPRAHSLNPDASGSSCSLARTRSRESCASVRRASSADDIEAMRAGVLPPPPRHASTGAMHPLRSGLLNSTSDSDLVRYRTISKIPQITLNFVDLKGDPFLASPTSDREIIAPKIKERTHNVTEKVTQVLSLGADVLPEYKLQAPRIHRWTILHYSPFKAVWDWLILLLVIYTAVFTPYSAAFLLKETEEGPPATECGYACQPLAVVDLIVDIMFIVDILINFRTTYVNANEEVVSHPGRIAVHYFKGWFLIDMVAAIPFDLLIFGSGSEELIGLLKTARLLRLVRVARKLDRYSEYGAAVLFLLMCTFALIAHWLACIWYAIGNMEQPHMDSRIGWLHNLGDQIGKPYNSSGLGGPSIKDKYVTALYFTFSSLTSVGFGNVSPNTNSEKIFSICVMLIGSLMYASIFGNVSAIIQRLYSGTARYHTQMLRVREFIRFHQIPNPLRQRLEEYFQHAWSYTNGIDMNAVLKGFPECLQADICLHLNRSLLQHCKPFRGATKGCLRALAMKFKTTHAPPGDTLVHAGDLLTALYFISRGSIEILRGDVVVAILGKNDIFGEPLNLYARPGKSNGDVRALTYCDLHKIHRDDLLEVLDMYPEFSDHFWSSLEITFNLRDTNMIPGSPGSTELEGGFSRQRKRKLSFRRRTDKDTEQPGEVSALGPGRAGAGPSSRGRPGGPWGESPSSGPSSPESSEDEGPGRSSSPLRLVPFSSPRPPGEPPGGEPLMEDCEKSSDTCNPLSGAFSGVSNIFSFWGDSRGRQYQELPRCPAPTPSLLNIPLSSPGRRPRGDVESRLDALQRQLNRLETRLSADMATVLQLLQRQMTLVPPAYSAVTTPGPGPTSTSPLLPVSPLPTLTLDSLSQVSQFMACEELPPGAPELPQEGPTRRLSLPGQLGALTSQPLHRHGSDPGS

Row | SMILES | hERG current change (%, negative = inhibition) at 10uM
1 | COc1ccc(C(=O)N(C)C2CCCCC2)cc1S(=O)(=O)N1CCOCC1 | -3.28%
2 | COC(=O)Nc1ccc(S(=O)(=O)N(CCO)CC(F)(F)C(F)F)cc1 | 18.3%
3 | N#C/C(=N\Nc1ccc([N+](=O)[O-])cc1)C(=N)N1CCOCC1 | -54.2%
4 | CC(C)CCNC(=O)c1csc2c1CCCCC2 | 2.04%
5 | O=C(Nc1cc(=O)[nH]c2ncnn12)c1ccccc1Cl | 1.15%
6 | CN1CCN(C(=O)CN(C)S(=O)(=O)c2cc(Cl)ccc2Cl)CC1 | 4.23%
7 | CCOC(=O)c1c(C)nc2ccccc2c1-c1ccccc1.Cl | -30.8%
8 | CCCCNC(=O)C1CC(c2ccc(C(F)(F)F)cc2)=NO1 (stereo not drawn) | 3.73%
9 | N#CCCn1cc(C(=O)Nc2ccccc2Cl)c(-c2ccc(F)cc2)n1 | 14%
10 | CC(C)C(=O)NC(c1ccco1)c1c(O)ccc2ccccc12 (stereo not drawn) | 14.1%
11 | O=S(=O)(/C=C/c1ccccc1)N1CCN(c2ccccc2)CC1 | -2.08%
12 | CC(C)Cn1c(/C=C/c2ccccc2)nc2ccccc21 | -42.2%
13 | O=C(Nc1ccc(N2CCCCCC2)cc1)c1ccc[nH]1 | -15.6%
14 | CN1CCc2nc(NC(=O)COc3ccc4ccccc4c3)sc2C1 | -56.2%
15 | COc1ccc(N2CCN(CCCN)CC2)cc1 | 8.6%
16 | CC1(C)C(c2cccs2)=[N+]([O-])C2(CCCCC/C2=N\O)N1O (stereo not drawn) | 18.5%
17 | C/C(CCc1oc2ccc(Cl)cc2c1-c1ccc(C)o1)=N\O | 22.9%
18 | COc1ccc(-c2nn3c(C4CCCCC4)nnc3s2)cc1OC | -15.2%
19 | Cc1cc(SCC(=O)OCC(=O)N(C)c2ccccc2)nc2ccccc12 | -22.8%

Row | SMILES | hERG current change (%, negative = inhibition) at 10uM
20 | COc1ccc(/C=N/NC(=O)c2ccc(NC(=O)c3ccccc3Br)cc2)cc1 | 6.43%
21 | O=C1CSC(c2cn(-c3ccccc3)nc2-c2cc3ccccc3oc2=O)N1Cc1ccccc1 (stereo not drawn) | 5.85%
22 | CCN(CC)S(=O)(=O)c1ccc(C)c(NC(=S)NNC(=O)C2CC2)c1 | 11.1%
23 | COCCCNC(=O)c1ccc2c(=O)n(Cc3ccccc3OC)c(=S)[nH]c2c1 | 6.43%
24 | O=C(c1ccccc1)C1CCN(CC(=O)N2CCN(c3ccccc3)CC2)CC1 | -14.9%
25 | CCC(=O)c1ccccc1OCCCCn1cncn1.O=C(O)C(=O)O | 4.82%
26 | Cc1ccc(NC(=S)N(Cc2ccccc2)C(C)C)cc1 | 12%
27 | Cc1cc(C(=O)COC(=O)CN(C)S(=O)(=O)c2ccc(Cl)cc2)c(C)n1Cc1cccs1 | -5.54%
28 | CC(=O)c1cccc(-n2nnnc2SCC(=O)Nc2cccc(NC(=O)c3ccco3)c2)c1 | -60.7%
29 | Cc1cccc(Cn2ccc(NC(=O)c3ccc4c(c3)OCO4)n2)c1 | -34.3%
30 | CCOC(=O)c1sc2nc(SCC(=O)N(CC)CC)n(CCCN3CCCC3=O)c(=O)c2c1C | -32.4%
31 | Cc1ccc(S(C)(=O)=NS(=O)(=O)c2cccc3nsnc23)cc1 (stereo not drawn) | 7.47%
32 | Cc1sc2ncn(CC(=O)N3CCN(c4ccccn4)CC3)c(=O)c2c1S(=O)(=O)N1CCCCC1 | -36.7%
33 | Cc1cc(NC(=O)COc2cccc(Oc3ccccc3)c2)no1 | 13.5%
34 | CCN1CCN(c2ccc(S(=O)(=O)N3CCOCC3)cc2NC(=O)C(C)Oc2ccc(F)cc2)CC1 (stereo not drawn) | -57.4%
35 | Cc1ccc(C(=O)Nc2ncccc2O)cc1S(=O)(=O)N1CCCCC1 | -14.3%
36 | COC(=O)C1=C(C(=O)OC)C(c2ccc(OC)c(OC)c2)c2sc(=O)[nH]c2S1 (stereo not drawn) | -54.8%
37 | CCCCn1nnnc1NCc1cccnc1 | 8.93%
38 | CCOC(=O)CN(C(=O)Cn1nnc(-c2ccc(C)cc2)n1)C(CC)C(=O)NC1CCCC1 (stereo not drawn) | -8.67%

Row | SMILES | hERG current change (%, negative = inhibition) at 10uM
39 | O=C(/C=C/c1cccc([N+](=O)[O-])c1)NCCSCc1c(Cl)cccc1Cl | -11.9%
40 | O=C(C1CCCO1)N1CCN(C(=S)NC2CC2)CC1 (stereo not drawn) | 23%
41 | CCOC(=O)C1CCN(CC(O)COc2ccc(C(C)=O)cc2)CC1.Cl (stereo not drawn) | -47.7%
42 | CC(C)Oc1ccccc1-c1cc(C(=O)N/N=C/c2cccnc2)c2ccccc2n1 | -51.1%
43 | O=C(NC(=S)Nc1ccccc1Br)c1ccc2c(c1)OCO2 | -56.4%
44 | CCOc1cc(C(=O)Nn2cnnc2)cc(OCC)c1OCC | 13.8%
45 | O=c1c2ccccc2nnn1CSc1nnc(-c2cccnc2)n1-c1ccccc1F | 11.5%
46 | CC1=Nc2ccccc2N=C(NC(=O)CSC(=S)N2CCN(C)CC2)C1c1ccccc1 (stereo not drawn) | -24.2%
47 | CCNC(=O)c1c(O)c2ccccc2[nH]c1=O | -62.5%
48 | O=C(Nc1ccc(Oc2ccccc2)cc1)C1CCN(c2c3c(nc4ncnn24)CCC3)CC1 | -55.6%
49 | CCOCC(=O)N1CCN(c2cccc(Cl)c2)CC1 | 8.4%
50 | COc1cccc(N2CC(C(=O)Oc3ccc4ccccc4c3)CC2=O)c1 (stereo not drawn) | -7.91%
51 | Cc1onc(-c2ccccc2)c1C(=O)N1CCN(c2ccc([N+](=O)[O-])cc2)CC1 | -36.4%
52 | CCC(CC)C(=O)N1CC(=O)Nc2ccc(F)cc2C1c1ccc(F)cc1 (stereo not drawn) | -27.8%
53 | CCCOc1ccc(OC(=O)Cc2ccc(OC)c(S(=O)(=O)N3CCOCC3)c2)cc1 | -21.7%
54 | Cc1ccc(N(CCC#N)C(=O)COC(=O)c2cc(C)oc2C)cc1 | -15.3%
55 | O=C(CC1C(=O)CCCC1=O)c1ccccc1 | 25.1%
56 | Cc1cc(-c2ccc(C)c(S(=O)(=O)NCCN3CCC(C)CC3)c2)on1 | -12.8%
57 | Nc1c(C(=O)CSc2nccn2-c2ccc(Cl)cc2)c(=O)[nH]c(=O)n1C1CC1 | 17.5%

Source: PMC4336329 (PLoS ONE, 2015)
